Test results taken from PubChem BioAssay AID540254 (Southern Research Specialized Biocontainment Screening …, 2011).
Among all 1,800 compounds or so, fewer than 10 were called active. These entries were drawn from the full list. Entries with a potency or affinity are not part of this list. A number with no mark means an inactive call. The rule behind the calls is not given here.

assay: antiviral activity against H1N1 influenza, dose response, cell-based, strain KY180 (AID 540254); conditions: H1N1 KY180 influenza antiviral cell-based screen; series mostly up to 40 µM; inhibition: at the top concentration

SMILES | inhibition [%]
O=C(Nc1nc(-c2ccccn2)cs1)C1COc2ccccc2O1 (configuration not stated) | -1.68
CC(=O)N/N=C(\C)c1cccc(NC(=O)c2cccs2)c1 | 0
O=C(Nc1nc2c(s1)CCCC2)C1COc2ccccc2O1 (configuration not stated) | -1.12
Cn1c(=O)c2[nH]c(NN=Cc3ccc(Br)cc3)nc2n(C)c1=O | -1.47
COc1ccc(C(=O)NC(=S)NNC(=O)c2cnccn2)cc1OC | 0.25
COC(=O)c1ccccc1NC1=C/C(=N\S(=O)(=O)c2ccc(C(=O)O)cc2)c2ccccc2C1=O | -2.51
CCNC(=S)NNC(=O)c1ccccn1 | 1.27
O=c1c2ccccc2ncn1Cc1ccco1 | 0.5
Oc1c(CN2CCCCC2)ccc2cccnc12 | -2.01
COCc1cc(C)nc(SCC(=O)Nc2ccc3c(c2)n(C)c(=O)n3C)c1C#N | -0.56
Nc1ccccc1C(=O)NCc1ccc(Cl)cc1 | -1.27
Nc1nc(SCc2ccc([N+](=O)[O-])cc2)nc2nc3c(cc12)CCCC3 | 1.97
CCN(CC)CCNc1nc2cc(OC)c(OC)cc2c2nc(-c3ccccc3)nn12 | -5.15
Cc1cc(N(C)N)nc(NC(=O)NS(=O)(=O)c2ccccc2Cl)n1 | -0.5
Cn1cc(S(=O)(=O)Nc2ccc(Br)cc2F)c(=O)n(C)c1=O | 1.97
O=C(NCC1CCCO1)C(=O)N/N=C/c1cc(Cl)ccc1O (configuration not stated) | 1.27
O=C(NCCCN1CCOCC1)C(=O)N/N=C/c1ccccc1O | 0
Cc1ccc(OCCn2c(C3CC(=O)N(Cc4ccccc4)C3)nc3ccccc32)cc1 (configuration not stated) | -2.51
CCOC(=O)c1cnc(-n2[nH]c(C)c(Cc3ccccc3)c2=O)[nH]c1=O | 0.56
Cc1ccc(C(c2nnnn2Cc2cccs2)N2CCN(Cc3ccc4c(c3)OCO4)CC2)cc1 (configuration not stated) | -2.95
COc1cc(/C=C2\SC(c3ccccc3)=NC2=O)cc(Cl)c1O | 0.56
COC(=O)C1CCN(C(=O)Cc2ccc(C)cc2)CC1 | 0.5
COc1ccc(Cc2nnc(N/N=C/c3ccc(O)cc3)[nH]c2=O)cc1OC | -1.51

SMILES | inhibition [%]
CC1CC(=O)N(C)c2ccc([N+](=O)[O-])cc2N1 (configuration not stated) | 1.12
O=C(c1cc2ccccc2o1)N1CCCCCC1 | 2.01
COc1cc(OC)cc(C(=O)NC(=S)NNC(=O)c2cnccn2)c1 | -1.68
CC1CCCC(C)N1c1nnc(NC(=O)Cn2c(=O)oc3ccccc32)s1 (configuration not stated) | -1.97
Fc1ccc(-[n+]2nc(Nc3ccccc3)sc2-c2c(Cl)cccc2Cl)cc1 | -2.01
CC1NC(=O)NC1CCCCCC(=O)Nc1ccc(F)cc1 (configuration not stated) | 1.57
CCc1nnc(SCC(=O)N2CCc3ccccc32)n1CC | 2.46
O=C(CNCc1ccccn1)Nc1cc(S(=O)(=O)N2CCCCC2)ccc1Cl | 0
Cc1nc2sccn2c(=O)c1S(=O)(=O)N1CCN(c2ccc(F)cc2)CC1 | 4.25
O=C1NC(c2ccccn2)Nc2sc3c(c21)CCC3 (configuration not stated) | -1.47
COc1cccc(/C=N/NC(=O)CCCC(=O)NC2CCCCC2)c1 | 1.47
CCOC(=O)Cn1c(=O)oc2cc(S(=O)(=O)NCc3ccccn3)ccc21 | -0.67
COc1cccc(C2c3c(oc4ccc(Cl)cc4c3=O)C(=O)N2c2cc(C)on2)c1OC (configuration not stated) | -1.57
CC(/C=N/NC(=O)c1ccc(Cn2cc([N+](=O)[O-])cn2)o1)=C\c1ccccc1 | 1.97
CCOc1ccc(C(=O)NCCn2cc(SCC(=O)Nc3cc(C)on3)c3ccccc32)cc1 | 0.56
O=C(N/N=C/c1ccc([N+](=O)[O-])cc1)c1ccccc1OCc1ccccc1 | -1.01
CC(=O)Cc1nsc(NC(=O)c2ccc(-c3cc(C(F)(F)F)ccc3Cl)o2)n1 | -0.56
CCCCC(=O)NC(c1ccc(N(C)C)cc1)c1ccc2cccnc2c1O (configuration not stated) | 0
CC(C)COC(=O)c1ccc2c(c1O)C(=O)c1ccccc1C2=O | -1.12
CCOC(=O)CCSCC(=O)Nc1nnc(C)s1 | 1.27
O=C(CSc1ccccc1)Nc1nnc(/C=C/c2ccccc2)s1 | 0.25
COc1ccc(C(CNC(=O)CN2C(=O)NC3(CCCC3)C2=O)N(C)C)cc1 (configuration not stated) | 4.02
COc1ccc(C(=O)COC(=O)CN2CC(=O)Oc3ccccc32)cc1Br | -1.97

SMILES | inhibition [%]
O=C(NC1CCCC1)C(c1cccnc1)N(C(=O)c1csnn1)c1ccccc1Cl (configuration not stated) | 0.22
CCOC(=O)C1=C(C)N(C)C(C)=C(C(=O)OCC)C1c1ccncc1 | 13.2
O=[N+]([O-])c1ccc(CSc2ccc(-c3ccccn3)nn2)cc1 | -1.01
O=C(NN=C1CCCCCC1)c1cccs1 | 2.53
CCOC(=O)C1CCN(c2c(NC3CCCCCCC3)c(=O)c2=O)CC1 | -1.12
CC(C)C(=O)N(c1cc2sc(=O)oc2c2ccccc12)S(=O)(=O)c1cccs1 | -1.27
CN1C(=O)/C(=C\c2cc(N=Nc3ccccc3)ccc2O)SC1=S | -0.25
CCCC(=O)OC(C(=O)Nc1cc(C(F)(F)F)ccc1Cl)c1ccccc1 (configuration not stated) | 0
Cc1ccccc1-c1nc(CN2CCC(C(=O)N3CCC(C(N)=O)CC3)CC2)c(C)o1 | 7.38
O=C(O)c1ccc(-n2nnnc2Oc2cccc3cccnc23)cc1 | 1.51
Cc1ccc(NC(=O)C2CCCN(c3ncccn3)C2)cc1F (configuration not stated) | -0.5
CN(C)S(=O)(=O)c1cccc(NC(=O)CNCc2ccccn2)c1 | 1.97
COc1ccc(C)cc1NC(=O)CSc1ccc(-c2ccccn2)nn1 | -1.27
COc1ccc(N2CCN(CCCNC(=O)c3cc4sccc4n3C)CC2)cc1 | 0
COc1ccc(N2CCN(CCCNS(=O)(=O)c3ccc4c(c3)oc(=O)n4C)CC2)cc1 | 1.27
COc1ccc(N2CCN(C(=O)c3cccc(Cn4cc(Cl)cn4)c3)CC2)cc1 | -2.53
COc1ccccc1-c1c(C)nn2c(N3CCN(Cc4ccccc4)CC3)cc(C)nc12 | -5.59
Cc1ccc(C)c(N=Nc2nc3ccccc3n2C)c1 | -0.25
NS(=O)(=O)c1ccc(NC(=O)Nc2ccc3c(c2)OCO3)cc1 | 0
COc1ccc(/C=N\NC(=O)c2cc(O)c(O)c(O)c2)cc1COc1ccc(C(=O)OCC(C)C)cc1 | -1.01
Cc1ccc(-c2csc(NC(=O)c3cccc(N4C(=O)CCC4=O)c3)n2)o1 | -0.25
Cc1cc2cc(CNC(=O)c3ccc(S(=O)(=O)N4CCCC4)cc3)ccc2n1C | 1.97
Cc1cc(C)c(NN=c2c(=O)c3ccccc3c2=O)c(C)c1 | -0.56

SMILES | inhibition [%]
COCc1cc(=O)[nH]c(Nc2nc3ccc(C)cc3o2)n1 | -2.53
O=C(CCCN1C(=O)c2ccccc2C1=O)Nc1sc2c(c1C(=O)NCc1ccco1)CCC2 | 0.56
Cc1ccc(-c2nc3ncccn3c2Nc2ccc3c(c2)OCO3)o1 | 9.17
O=[N+]([O-])c1cc(/C=N/N/C(=N/c2ccccn2)c2ccccn2)ccc1O | 0
O=[N+]([O-])c1cc2no[n+]([O-])c2cc1N1CCCCC1 | -1.97
CCOc1ccc(C(=O)N/N=C/c2cccc3cccnc23)cc1 | -4.25
Cc1nc2ccc(S(=O)(=O)Nc3cccc(-c4nc5cccnc5s4)c3C)cc2s1 | 0
COc1cc(C2CC(=O)Oc3c(C(CCN4CCCC(C)C4)c4ccc(N(C)C)cc4)c(OC)cc(OC)c32)cc(OC)c1OC (configuration not stated) | -2.46
CCOc1cc2c(cc1OCC)-n1cccc1C(c1ccc(C(C)C)cc1)NC2 (configuration not stated) | 0
CSc1cccc(NC(=S)N(CCN(C)C)C(C)c2ccccn2)c1 (configuration not stated) | 29
Cc1ccccc1NC(=S)N(CCN(C)C)C(C)c1ccccn1 (configuration not stated) | 6.16
O=C(Cn1cc(SCc2ccc(Cl)cc2)c2ccccc21)N1CCOCC1 | 0
O=C1C(NS(=O)(=O)c2ccc(Br)cc2)=C(N2CCCCC2)C(=O)c2ccccc21 | -2.53
CCN(CC)C(=O)CCc1nc2sc3c(c2c(=O)[nH]1)CCCC3 | 0
O=C(CN1CCN(Cc2cccc(Cl)c2)C1=O)NCc1ccccn1 | 2.46
Cc1ccc(Cl)c(NC(=O)COC(=O)CNS(=O)(=O)/C=C/c2ccccc2)c1Cl | 1.27
CC(C)C(=O)N(c1ccc2oc(=O)sc2c1)S(=O)(=O)c1ccccc1 | -1.01
CC(=NNC(=S)N1CCC1)c1ccccn1 | -2.46
COc1ccccc1C(CCNCc1ccc(N(C)C)cc1)c1ccc(OC(C)C)cc1 (configuration not stated) | -1.27
CSC1=NC(C)(C)CC2(C)Nc3ccccc3N12 (configuration not stated) | 11.4
Cc1cccn2cc(CCNS(=O)(=O)c3ccc4c(c3)OCCO4)nc12 | -1.27
Cc1cc(C(=O)N/N=C/c2cc([N+](=O)[O-])ccc2O)c2ccccc2n1 | -1.01
CC(C)(C)c1nnc(N/N=C/c2cc(Br)ccc2O)n(N)c1=O | 0
